High-throughput results deposited in PubChem by Columbia University Molecular Screening Center.
NFkB transloc pot: enhances IL-1B driven NFkB nuclear translocation; AID 819; HUVEC IL-1B NFkB p65 nuclear translocation imaging; 94,000 tested, 0.3% active; activation, % at 2 µM;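 active means activation above 40%, about the mean plus 3 SD, also judged a hit on visual image review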;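 further: percent activation is computed from the nuclear over cytoplasmic p65 intensity ratio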
HUVEC tox IL1B: toxic to HUVEC cells under IL-1B stimulation | HUVEC cell count loss, Hoechst imaging, IL-1B stimulated | cell count reduction, % at 2 µM | 94,000 tested, 0.41% active | AID 845;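 active means cell count reduction more than 3 SD above the screen-wide mean, cut at about 70% in these data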;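 further: normalized per plate to untreated control cells as the no-loss baseline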
INS promoter inh: TRM-6 insulin promoter activity inhibition | inhibition, % at 2 µM | TRM-6 cells (human fetal islet line), insulin promoter-eGFP reporter, imaging; reporter expression induced with tamoxifen | AID 1273 | 130,000 tested, 0.9% active;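 active means inhibition above the mean plus 3 SD, with well images judged a real hit on visual review, cut at about 60% in these data, passing the limit was not always enough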
IL1B NFkB inh: blocks IL-1B driven NFkB nuclear translocation in HUVEC cells; 94,000 tested, 0.43% active; HUVEC IL-1B NFkB p65 nuclear translocation imaging; inhibition, % at 2 µM;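 active means inhibition above about 30% together with a positive call from visual inspection of the well image, limit read from the data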;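 further: nuclear over cytoplasmic p65 intensity ratio measured by imaging; 0% = IL-1B stimulated DMSO wells and 100% = unstimulated DMSO wells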
Active calls of the source: *; ? = inconclusive; · = not tested or not shown. The list is not random: actives were taken first. Their share in the collection is about 1.4%.

SMILES	NFkB transloc pot	HUVEC tox IL1B	INS promoter inh	IL1B NFkB inh
O=C(NC1CCCC1)C1CC(=O)N(C2CCCCCCC2)C1 (stereo not given)	14.6	-14.1	-18.8	-14.6
CCc1ncc(C(O)c2cccc(OC)c2OC)n1C (stereo not given)	-99.0	89.7*	-14.8	99.0*
O=C(CCC(=O)c1ccccc1)NCCc1c[nH]c2ccccc12	·	·	-83.3	·
Cc1c(Cl)cccc1NC(=S)N1CCC(N(C)CC2CCCO2)CC1 (stereo not given)	·	·	20.0	·
CC(C)(CSc1nncn1N)NS(=O)(=O)c1ccc(Cl)cc1	8.3	-20.0	77.3*	-8.3
CCOC(=O)c1[nH]c2cc(OC)c(OC)cc2c1NC(=O)C(C)N1CCN(Cc2ccccc2)CC1 (stereo not given)	-31.7	-2.9	37.9	31.7*
O=C(Nc1nccs1)C1CC2CCC1C2 (stereo not given)	20.0	-8.9	13.9	-20.0
Clc1cccc(OCCn2cncn2)c1Cl	44.9*	-45.5	47.6	-44.9
O=C(O)Cc1csc(NC(=O)c2ccco2)n1	-12.3	-16.9	23.6	12.3
CCOc1ccccc1NC1=C(Cl)C(=O)N(c2ccccc2)C1=O	·	·	-37.5	·
Cc1nn(-c2ccccc2)c(Cl)c1/C=N/Nc1nc2ccccc2n1C	·	·	77.8*	·
CCc1ccc(NC(=O)CN(c2ccccc2)S(=O)(=O)N(C)C)cc1	·	·	-60.0	·
COc1ccccc1NC(=O)CSc1nnc(CNC(=O)COc2ccc(Cl)cc2)o1	40.3*	-25.9	14.3	-40.3
CCCCCCSc1nc(O)c(C2OC(=O)c3c2ccc(OC)c3OC)c(=O)n1-c1ccccc1 (stereo not given)	10.5	6.4	13.3	-10.5
CN(C)S(=O)(=O)N(CC(=O)Nc1ccccc1F)c1ccccc1	5.7	78.8*	-72.2	-5.7
Cc1nc(Nc2ccc3c(c2)OCO3)c2oc3ccccc3c2n1	5.2	-2.2	81.8*	-5.2
Cc1ccc2nc(NC(=O)CN(C)S(=O)(=O)c3ccc(Br)s3)sc2c1	-37.6	28.6	65.5*	37.6*
CN1COc2ccc3ccccc3c2C1	·	·	37.5	·
OC1(c2cccnc2)CCN(Cc2nnnn2Cc2ccccc2)CC1	·	·	-61.5	·
COc1cc(OC)cc(C(=O)OCc2cc3ccccc3[nH]c2=O)c1	-0.2	-27.7	71.4*	0.2
O=C(OCCCN=C1NS(=O)(=O)c2ccccc21)c1ccc([N+](=O)[O-])cc1	·	·	27.8	·
O=C(CCn1c(=O)[nH]c2ccsc2c1=O)NCc1ccc(F)cc1	·	·	0.0	·
O=C(CN1CCCCCC1)N1c2ccccc2C=Cc2ccccc21	-31.4	2.9	-278.6	31.4*
COC(=O)c1ccc(C)c(NS(=O)(=O)c2ccc(C)c([N+](=O)[O-])c2)c1	-1.4	-14.4	-62.5	1.4
CCOC(=O)N1CCC(NC(=O)C(Cc2ccccc2)NC(=O)C2CCCCC2)CC1 (stereo not given)	7.8	4.0	-22.6	-7.8
SMILES	NFkB transloc pot	HUVEC tox IL1B	INS promoter inh	IL1B NFkB inh
O=C(NCC1CCCO1)c1onc(CSc2ccc(F)c(F)c2)c1C(=O)O (stereo not given)	-0.9	8.4	-2.7	0.9
O=C(NCCCN1CCN(c2ccccc2F)CC1)Nc1ccc(F)cc1	4.3	-27.5	-78.6	-4.3
O=C(N/N=C/C(Br)=C/c1ccccc1)c1n[nH]c2c1CCC2	-41.2	15.7	·	40.2*
O=C(Cn1nnc2c(cnn2-c2ccc(F)cc2)c1=O)c1ccccc1F	1.2	91.6*	-17.9	-1.2
O=C(CN(C1CCCCC1)S(=O)(=O)c1ccc(Cl)cc1)N1CCOCC1	·	·	-41.9	·
Cc1ccc(S(=O)(=O)N2CCSC2C(=O)O)cc1 (stereo not given)	-6.8	74.9*	?	6.8
CN(C)c1nc(NCc2ccccc2)nc(SCC(=O)Nc2ccccc2)n1	-13.6	-21.1	·	13.6
Cc1c(Cl)cccc1-n1c(SCC(=O)NCc2cccs2)nnc1-c1ccncc1	3.7	14.9	91.2*	-3.7
COc1ccc(S(=O)(=O)N(C)CC(=O)NC2CCCCC2)cc1Cl	1.1	13.7	-3.3	-1.1
Cc1ccc(-c2ccc(=O)[nH]n2)cc1	-98.5	82.3*	39.5	98.5*
Cc1ccc(-c2cc(C(F)F)n3ncc(C(=O)N4CCN(c5cccc(C)c5C)CC4)c3n2)cc1	-0.5	-9.6	16.2	0.5
O=C(NC1CC1)C1CC(=O)N(C2CCCCC2)C1 (stereo not given)	121.0*	5.3	-3.1	-121.0
COc1ccc(NC(=O)CCCn2cc([N+](=O)[O-])cn2)cc1	·	·	0.0	·
COC(=O)c1nnn(-c2nonc2N)c1-c1cccs1	-6.7	-41.5	50.0	8.6
CCOC(=O)CSc1nc2cc(C)ccc2cc1C#N	10.7	7.3	?	-10.7
Cc1ccc(Cn2nnnc2CN2CCC(O)(c3cccnc3)CC2)cc1	·	·	78.6*	·
COc1ccc(/C=c2\s/c(=C/C(=O)c3ccc(C)cc3)[nH]c2=O)cc1OC	·	·	-87.9	·
O=C(O)C1CC=CCC1C(=O)NCc1ccccc1 (stereo not given)	9.8	-11.8	6.5	-9.8
S=c1[nH]nc(-c2cc(-c3ccco3)[nH]n2)n1-c1ccccc1	-34.8	-4.0	36.8	34.8*
COC(=O)CS(=O)(=O)c1nnc([C@H](Cc2ccccc2)NC(=O)OC(C)(C)C)o1	-9.9	18.5	70.3*	9.9
CC(=O)Nc1ccccc1-c1nc2ccc(C(=O)N3CCN(c4ccccc4)CC3)cc2[nH]c1=O	-37.6	-49.1	·	37.6*
